# Laboratory results reported in PubChem BioAssay AID645 (SRMLSC, 2007).
# About 450 (0.69%) of roughly 65,000 compounds were called active.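 The calls were made as follows: active = HER2 level under 5% of the carrier-only control; inconclusive = no clear call, values can overlap the other calls; inactive = the rest.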 The sample as a whole holds a higher share of actives than the screen did.
# Biological target: Receptor tyrosine-protein kinase erbB-2 (Homo sapiens) (UniProt P04626)
# Assay: inhibitors of Her2 protein expression, primary screen, SKBR-3 cells, AlphaScreen, 66K library (AID 645);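 also: 100% = DMSO carrier and 0% = 500 nM PU-H71 HSP90 inhibitor; lower value means stronger loss of Her2 protein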
# Conditions: SKBR-3 HER2 protein level, 18-24 h, at 10 µM, hits give low values
# Chain of Receptor tyrosine-protein kinase erbB-2 (Homo sapiens) (P04626 whole entry, looked up): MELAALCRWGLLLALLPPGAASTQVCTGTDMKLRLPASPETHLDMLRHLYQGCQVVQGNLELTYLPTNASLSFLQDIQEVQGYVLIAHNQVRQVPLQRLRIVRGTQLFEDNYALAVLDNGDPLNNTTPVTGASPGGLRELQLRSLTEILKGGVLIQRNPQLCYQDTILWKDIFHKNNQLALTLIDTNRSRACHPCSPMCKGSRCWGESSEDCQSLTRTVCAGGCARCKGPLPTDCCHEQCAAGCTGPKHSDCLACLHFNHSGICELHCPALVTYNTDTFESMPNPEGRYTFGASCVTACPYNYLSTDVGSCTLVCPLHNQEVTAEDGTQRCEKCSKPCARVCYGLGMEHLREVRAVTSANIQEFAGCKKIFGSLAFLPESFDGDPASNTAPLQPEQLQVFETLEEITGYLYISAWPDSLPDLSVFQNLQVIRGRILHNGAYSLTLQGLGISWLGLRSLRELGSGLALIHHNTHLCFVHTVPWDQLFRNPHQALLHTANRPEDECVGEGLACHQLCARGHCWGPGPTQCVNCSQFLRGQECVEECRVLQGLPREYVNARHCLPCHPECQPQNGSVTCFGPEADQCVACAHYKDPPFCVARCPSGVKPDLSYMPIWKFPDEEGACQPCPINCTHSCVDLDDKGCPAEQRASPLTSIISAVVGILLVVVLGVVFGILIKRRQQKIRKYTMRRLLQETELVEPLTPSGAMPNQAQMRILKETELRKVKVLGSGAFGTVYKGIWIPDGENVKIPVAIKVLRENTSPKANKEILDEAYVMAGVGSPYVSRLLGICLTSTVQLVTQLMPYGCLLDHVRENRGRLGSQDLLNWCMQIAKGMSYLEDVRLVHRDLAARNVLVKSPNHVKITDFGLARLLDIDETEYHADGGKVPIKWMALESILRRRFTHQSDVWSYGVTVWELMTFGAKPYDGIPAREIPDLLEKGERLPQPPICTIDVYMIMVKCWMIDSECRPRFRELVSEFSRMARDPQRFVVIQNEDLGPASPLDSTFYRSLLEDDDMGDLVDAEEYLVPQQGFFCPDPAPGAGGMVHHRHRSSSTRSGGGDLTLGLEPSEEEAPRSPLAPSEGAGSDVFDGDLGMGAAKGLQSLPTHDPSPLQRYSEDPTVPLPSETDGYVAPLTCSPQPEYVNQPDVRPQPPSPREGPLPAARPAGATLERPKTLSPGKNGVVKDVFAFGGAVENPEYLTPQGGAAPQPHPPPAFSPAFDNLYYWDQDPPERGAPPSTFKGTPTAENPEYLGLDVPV
row,SMILES,HER2 level % of control
1,Cc1cc(C(=O)Nc2c(C)n(C)n(-c3ccccc3)c2=O)cs1,91.6% (inactive)
2,CCc1c(O)nc(SCC(=O)N2CCCCC2)n(-c2ccccc2C)c1=O,114% (inactive)
3,O=C1CSC(=O)N1CCOCCN1C(=O)CSC1=O,104% (inactive)
4,Cn1c(=O)c2[nH]c(NCC3CCCO3)nc2n(-c2ccccc2)c1=O (configuration not stated),83.7% (inactive)
5,CCCCc1nccn1CCn1ccnc1CCCC,106% (inactive)
6,N#Cc1ccc(CSc2nnc(-c3ccccn3)n2-c2ccc(Cl)cc2)cc1,41.4% (inactive)
7,CCCC(C)n1[nH]c(=O)c2c(C)cc(C)nc21 (configuration not stated),90.1% (inactive)
8,COc1ccc(C(=O)N2CCC(C(=O)Nc3cccc(C)c3)CC2)cc1OC,97.1% (inactive)
9,CCC1(C)N(O)C(C)(C)C(c2ccc(OC)cc2)=[N+]1[O-] (configuration not stated),90.2% (inactive)
10,CCC(c1nnnn1Cc1ccco1)N(CCc1ccccc1)Cc1cc2ccc(OC)cc2[nH]c1=O (configuration not stated),76.1% (inactive)
11,Cc1nc2nc3c(cn2n1)C(=O)CC(c1ccccc1)C3 (configuration not stated),122% (inactive)
12,COc1ccc2oc(C)c(NC(C)=O)c2c1,71.5% (inactive)
13,C=C(C)COc1ccc(-c2n[nH]c(C)c2-c2ccccc2OC)c(O)c1,-9.89% (active)
14,CC(C)c1ccc(OCC(O)Cn2cnc3ccccc32)cc1 (configuration not stated),83.1% (inactive)
15,CC(=O)N1CCN(c2cccc(C)c2C)CC1,110% (inactive)
16,O=C1c2ccccc2C(=O)N1CCc1nn[nH]n1,90.3% (inactive)
17,Cc1nc2sc(C(c3ccco3)N3CCOCC3)c(O)n2n1 (configuration not stated),51% (inactive)
18,CSC1=N/C(=C\C=C\c2cccs2)C(=O)S1,0.09% (active)
19,CCCc1nc(SCC(=O)Nc2ccccc2OC)c2c(=O)n(C)c(=O)n(C)c2n1,31% (inactive)
20,OC(COc1ccc2ccccc2c1)CN1CCOCC1 (configuration not stated),113% (inactive)
21,Cc1ccccc1CN1CCN(C(=O)c2cccc(F)c2)CC1,79% (inactive)
22,CCOc1ccccc1N=C1NC(=O)CS1,88.8% (inactive)
23,O=C(Nc1cc(=O)[nH]c2ncnn12)c1ccccc1Cl,92% (inactive)
24,COc1ccc(CC(=O)Nc2nc3n(n2)C(c2ccccc2)CC(=O)N3)cc1OC (configuration not stated),104% (inactive)
25,COc1ccccc1C(=O)N1CCNC(=O)C1CC(=O)Nc1ccc(Cl)cc1 (configuration not stated),67.3% (inactive)
26,CCOC(=O)C1CCCN(C(=O)c2sc3nc(C)nc(N4CCOCC4)c3c2C)C1 (configuration not stated),87.2% (inactive)
27,Cc1nnc(NC2=NCCCCC2)o1,106% (inactive)
